“And” between values parts separate entries of the source, which are not always exact repeats. Identical values can stand only once. Screen size: about 16,000 compounds; about 2,600 (16%) were called active. Another 20% or so got no clear call; they are omitted. These entries were drawn from the full list. Values without a mark were called inactive. Calls come from the whole dose curve; as a rule, active = well fitted curve in the direction sought with a large enough effect; inconclusive = small, poorly fitted or top-dose-only effect, or effect the other way; inactive = no such curve, though single readings can be large or run the other way.
molecular target: Cytochrome P450 2D6 (Homo sapiens) (UniProt P10635); assay: Cytochrome panel assay with activity outcomes; details: recombinant CYP, pro-luciferin dealkylation, luminescence, p450-cyp2d6; series mostly up to 57.1 µM
% is set by controls: 0 for no effect and ±100 for the full control effect.

Cytochrome P450 2D6 (Homo sapiens), sequence (P10635 whole entry, looked up): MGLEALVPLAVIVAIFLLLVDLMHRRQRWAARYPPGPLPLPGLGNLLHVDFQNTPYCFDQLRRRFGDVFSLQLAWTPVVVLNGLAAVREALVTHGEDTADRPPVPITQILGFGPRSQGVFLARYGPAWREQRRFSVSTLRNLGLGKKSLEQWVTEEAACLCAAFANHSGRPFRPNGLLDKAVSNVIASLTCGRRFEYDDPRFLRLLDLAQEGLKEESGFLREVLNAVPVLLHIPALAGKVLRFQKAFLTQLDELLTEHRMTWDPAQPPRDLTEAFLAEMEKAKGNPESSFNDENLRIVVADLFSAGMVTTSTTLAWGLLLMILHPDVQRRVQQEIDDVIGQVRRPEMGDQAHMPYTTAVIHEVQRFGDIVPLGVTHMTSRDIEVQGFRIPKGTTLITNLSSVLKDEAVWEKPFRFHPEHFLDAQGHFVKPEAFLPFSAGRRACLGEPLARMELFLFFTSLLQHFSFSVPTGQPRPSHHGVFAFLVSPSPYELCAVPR

| Structure (SMILES) | AC50 | activity, negative = inhibition |
| --- | --- | --- |
| Nc1[nH]n2c(=O)c3c(nc2c1N=Nc1ccccc1)CCCC3 | inactive | – |
| C/C(CCN1CCc2nc(-c3ccccc3)c(-c3ccccc3)cc2C1)=N\O[C@@H](C)c1cc(-c2c(C)cc(C)cc2C)no1 | – | 8.64% [at 11.4 µM] |
| C=C(CC)C(=O)c1ccc(OCC(=O)O)c(Cl)c1Cl | inactive | – |
| CCOC(=O)C(C)n1cnc2c(oc3ccccc32)c1=O (configuration not stated) | inactive | – |
| COc1ccc2[nH]c3c(NCCCN4CCCC4=O)ncnc3c2c1 | inactive | – |
| Oc1ccc(Br)cc1CNn1cnnc1 | inactive | – |
| CCCNC(=O)CC(NS(=O)(=O)c1ccc(Cl)cc1)c1ccco1 (configuration not stated) | 1.41 µM (active) | – |
| CCOC(=O)COc1ccc(/C=C/[N+](=O)[O-])c(OCC(=O)OCC)c1 | inactive | – |
| O=C1CC(N2CCN(C(c3ccccc3)c3ccccc3)CC2)C(=O)N1Cc1ccc(N2CCCC2=O)cc1 (configuration not stated) | inactive | – |
| Cc1ccc(-n2cnc(=O)c3cccnc32)cc1 | inactive | – |
| CN(C)C(=O)c1ccc(-c2cncnc2NCCN2CCOCC2)cc1 | inactive | – |
| c1cncc(CNc2cc(-c3ccoc3)ncn2)c1 | inactive | – |
| c1ccc(-c2nc(NCCCn3ccnc3)c3oc4ccccc4c3n2)cc1 | 2 µM (active) | – |
| CC(=O)O[C@]1(C(C)=O)CC[C@@H]2[C@@H]3C=C(C)C4=CC(=O)CC[C@@]4(C)[C@H]3CC[C@]21C | inactive | – |
| CC1(C)C2([N+](=O)[O-])CN3CC1([N+](=O)[O-])CN(C2)C3c1ccccc1 (configuration not stated) | inactive | – |
| O=S(=O)(NCCCCCCc1ccccc1)c1cccc2c(Cl)cccc12 | inactive | – |
| CC(C)(C)N1C(=O)[C@H]2[C@H]3[C@H](O)[C@H](O)C/C(=N/NC(=O)OCc4ccccc4)[C@@H]3CC[C@@H]2C1=O | – | -18.8% [at 11.4 µM] |
| COc1ccc(-n2c(SC)nc(O)c(Cc3ccccc3)c2=O)cc1 | inactive | – |
| COc1ccc(N2CCN(CCNC(=O)C3CCN(S(=O)(=O)c4cccs4)CC3)CC2)cc1 | inactive | – |
| O=C(O)c1cc(S(=O)(=O)NCC2CCCO2)ccc1Cl (configuration not stated) | inactive | – |
| CC(=O)c1cccc(NC=C2C(=O)OC3(CCCCC3)OC2=O)c1 | inactive | – |
| COc1ccc([C@@H]2CNC(=O)C2)cc1OC1CCCC1 | inactive | – |
| OC(COCc1ccccc1)Cn1cnc2ccccc21 (configuration not stated) | 14.1 µM (active) | – |

| Structure (SMILES) | AC50 | activity, negative = inhibition |
| --- | --- | --- |
| CCOC(=O)c1cn(-c2nc(-c3ccc(Cl)cc3)cs2)c2c(F)c(N3CC(C)OC(C)C3)c(F)cc2c1=O (configuration not stated) | inactive | – |
| Cc1nc2ccccc2nc(C)c1=NO | inactive | – |
| C/C(CCN1CCc2nc(-c3ccccc3)c(-c3ccccc3)cc2C1)=N\O[C@@H](C)c1cn([C@H](CO)Cc2ccccc2)nn1 | – | -8.59% [at 11.4 µM] and -16.7% [at 11.4 µM] |
| Nc1nc(N)[n+]([O-])c(N)c1NCO | – | -8.44% [at 11.4 µM] |
| CNC(=O)[C@H]1O[C@H](n2cnc3c(NCc4cccc(I)c4)ncnc32)[C@@H](O)[C@@H]1O | inactive | – |
| C[C@@](N)(Cc1ccc(O)cc1)C(=O)O | inactive | – |
| Nc1ccc(O)c(C(=O)O)c1 | inactive | – |
| Cc1cc2c(ncn2Cc2ccccc2)c([N+](=O)[O-])c1C | inactive | – |
| Cc1cccc(CNc2ncnc3ccc(-c4c(C)noc4C)cc23)c1 | 15.8 µM (active) | – |
| Cn1cccc1C(=O)N1CCC[C@@]2(CCN(Cc3cc(C(F)(F)F)cc(C(F)(F)F)c3)C2)C1 | 3.98 µM (active) | – |
| N#Cc1cccc(-c2nc3cnc(N4CCOCC4)nc3n(C[C@H]3CCCO3)c2=O)c1 | inactive | – |
| O=C(N/N=C(\c1ccccc1)c1cccnc1)C(O)(c1ccccc1)c1ccccc1 | inactive | – |
| Cc1cc(=O)oc2cc(O)c(CN(C)CC(=O)O)cc12 | – | -1.55% [at 11.4 µM] |
| O=C(CCS(=O)(=O)c1cccc2nsnc12)NC1CCCCC1 | inactive | – |
| COCCNc1ncnc2ccc(-c3c(C)noc3C)cc12 | inactive | – |
| COc1ccccc1-c1nc(N(C)C)c2ccccc2n1 | 3.16 µM (active) | – |
| Cc1c(Cl)cccc1NC(=O)c1ccc(-n2ccnc2)nc1 | 0.0316 µM (active) | – |
| CC(NC(=O)OCc1ccccc1)C(=O)NCC1CCCO1 (configuration not stated) | inactive | – |
| CN(C)C(=O)c1ccc(-c2nc(NC3CCNCC3)c3ccccc3n2)cc1 | inactive | – |
| CN(Cc1ccccc1)c1nc(-c2ccc([N+](=O)[O-])cc2)nc2ccccc12 | inactive | – |
| COc1ccc(NC(=O)C(F)(F)F)cc1OC | inactive | – |
| CS(=O)(=O)N1CCC2(CCN(C(=O)Nc3cccc(F)c3)CC2)CC1 | inactive | – |
| Cc1ccc2c(c1)[C@@H]1CN(C)CC[C@@H]1N2S(=O)(=O)c1ccc(F)cc1 | 14.1 µM (active) | – |

| Structure (SMILES) | AC50 | activity, negative = inhibition |
| --- | --- | --- |
| CCc1cc2c(=O)c(-c3cnn(-c4ccccc4)c3)coc2c(CN2CCOCC2)c1O | inactive | – |
| NC(N)=NC(N)=Nc1ccc(S(=O)(=O)O)cc1 | – | 3.23% [at 11.4 µM] |
| Cc1ccc(N2CC(C(=O)Nc3cc(C)on3)CC2=O)cc1 (configuration not stated) | inactive | – |
| O=C(NCC(c1cccs1)N1CCOCC1)c1ccco1 (configuration not stated) | inactive | – |
| CCOc1ccc(C(=O)Cc2cc(OC)c(OC)cc2[N+](=O)[O-])cc1 | inactive | – |
| COc1ccc(/C=N/NC(=O)c2sccc2OCc2ccc(F)cc2)cc1OC | inactive | – |
| O=c1oc2cc(N=Cc3ccc4c(c3)OCO4)ccc2c2ccccc12 | – | 4.96% [at 11.4 µM] |
| CC(C)(C)CNC(CO)C12CC3CC(CC(C3)C1)C2 (configuration not stated) | 10 µM (active) | – |
| C=CCn1c(Cc2c[nH]c3ccccc23)nnc1SCC(=O)NCc1ccccc1 | 15.8 µM (active) | – |
| Cc1nc2cnc(Oc3cccc(Cl)c3)nc2n(CCC#N)c1=O | inactive | – |
| CC1(C)S[C@@H]2[C@H](NC(=O)[C@@H](NC(=O)N3CCNC3=O)c3ccccc3)C(=O)N2[C@H]1C(=O)O | – | -1.37% [at 25.6 µM] |
| Cc1ccc(C(=O)CN(C(=O)c2ccc(Cl)cc2)N2C(=O)c3ccccc3C2=O)cc1 | inactive | – |
| Cc1ccc(OCC(=O)NNC(=O)CCc2ccccc2)cc1 | inactive | – |
| COc1ccc(C(C(=O)NC2CCCCC2)N(C(=O)Cc2c[nH]c3ccccc23)c2ccc(NC(C)=O)cc2)cc1OC (configuration not stated) | inactive | – |
| COC(=O)c1cnn(C(=O)c2cc(OC)ccc2Br)c1N | inactive | – |
| CN(C)c1ncc2nc(-c3cc(F)cc(F)c3)c(=O)n(C[C@H]3CCCO3)c2n1 | inactive | – |
| COc1ccc2[nH]cc(CCNc3ccnc(-c4cccnc4)n3)c2c1 | 1.26 µM (active) | – |
| Nc1nc(N)nc(CCCc2nc(N)nc(N)n2)n1 | – | 19.1% [at 11.4 µM] |
| CSc1ccc2nnc(-c3cccc(F)c3)n2n1 | inactive | – |
| CCNc1ncc2nc(-c3cn(C)c4ccccc34)c(=O)n(Cc3cccc(OC)c3)c2n1 | inactive | – |
| CS(=O)(=O)N1CCN(c2ccc([N+](=O)[O-])c(NCc3ccccc3)c2)CC1 | inactive | – |
